Rows were chosen to be rich in hits. Some 22% of all compounds tested hit in one or more screens of this group.
CYP2C19 act = activators of human cytochrome P450 2C19. P33261. recombinant CYP2C19, luciferin-H EGE luminescence; hits give high values; 0 = fully inhibited enzyme, 1 = untreated enzyme. activation factor at 5 µM. 96,000 tested, under 10 active. AID 1025;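 active = activation factor of at least 2 at 5 µM in the primary screen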;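 note: 0 = wells with 2.5 mM tranylcypromine and 1 = vehicle-only wells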
Target sequence (P33261 whole entry, looked up): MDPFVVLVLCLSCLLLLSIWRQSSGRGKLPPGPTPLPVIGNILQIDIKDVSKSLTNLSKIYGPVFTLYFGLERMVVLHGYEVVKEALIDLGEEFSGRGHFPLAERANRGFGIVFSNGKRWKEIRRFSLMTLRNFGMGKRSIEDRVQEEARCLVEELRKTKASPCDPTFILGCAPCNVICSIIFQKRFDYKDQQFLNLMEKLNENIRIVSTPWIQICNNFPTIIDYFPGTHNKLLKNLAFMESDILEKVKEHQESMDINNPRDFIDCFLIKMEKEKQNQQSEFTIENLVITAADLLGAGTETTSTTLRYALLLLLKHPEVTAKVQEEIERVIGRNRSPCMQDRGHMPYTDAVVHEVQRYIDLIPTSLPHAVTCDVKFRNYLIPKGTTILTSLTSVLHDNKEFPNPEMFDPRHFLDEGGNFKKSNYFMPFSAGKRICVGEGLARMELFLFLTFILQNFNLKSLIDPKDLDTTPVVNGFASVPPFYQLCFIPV
cytoskel mod = cytoskeleton assembly modification. AID 836. hit rate 0.18% among 91,000. HUVEC TNFa F-actin phalloidin imaging, high content. inhibition, % at 2 µM;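 active = inhibition above the batch mean plus 3 SD and confirmed as a hit by visual image inspection, cut at about 30% in these data, passing the limit was not always enough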
CYP2C9 activ = CYP2C9 (human) activation; P11712; activation factor at 5 µM; recombinant CYP2C9, luciferin-H conversion, luminescence; hits give high values; factor 1 = untreated enzyme, 0 = blocked; hit rate 1.4% among 96,000;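 active = activation factor of 2 or more for CYP2C9 at a 5 µM dose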;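 note: 0 = sulfaphenazole-blocked wells and 1 = vehicle-only wells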
CYP2C9 inhib = human CYP2C9 inhibition; AID 777; hit rate 20% among 96,000; inhibition, % at 5 µM; CYP2C9 Supersomes, luciferin-H conversion, luminescence; P11712;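 active = blocking of liver enzyme CYP2C9 beyond about 50% at 5 µM, limit read from the data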
CYP2C19 inhib = inhibitors of human CYP2C19; hit rate 21% among 96,000; inhibition, % at 5 µM; CYP2C19 Supersomes, luciferin-H EGE luminescence, 30 min; P33261;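 active = CYP2C19 inhibition above a set limit at 5 µM in the primary screen, cut at about 50% in these data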;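 note: plate controls were negative control wells for no effect and 2.5 mM tranylcypromine positive control for full effect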
E-sel TNF inh = TNF alpha driven E-selectin expression inhibition; HUVEC TNFa-induced E-selectin immunofluorescence, high content; inhibition, % at 2 µM; hit rate 0.71% among 120,000;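 active = inhibition above the batch mean plus 3 SD, and confirmed as a hit on visual image review, cut at about 43% in these data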;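 note: 0% = TNF-stimulated DMSO wells and 100% = unstimulated control wells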
Numbers without * were called inactive; x = not tested or not shown.

SMILES	CYP2C19 act	cytoskel mod	CYP2C9 activ	CYP2C9 inhib	CYP2C19 inhib	E-sel TNF inh
CCN(CC)S(=O)(=O)c1cccc(-c2nnc(SCC(=O)NC3CCCC3)n2N)c1	0.8	9.1	0.9	8.3	20.3	-3.6
CCOc1ccc(CCNC(=O)C2CCC(=O)N2C2CCCCC2)cc1OCC (configuration not stated)	0.4	3.0	0.8	19.6	64.1*	x
COn1c(SCc2cccnc2)nc2ccccc2c1=O	0.6	34.4	0.7	28.3	39.4	x
CC1CCC(C(=O)NC(C(=O)N2CCC(N3CCCCC3)CC2)C(C)C)CC1 (configuration not stated)	1	11.2	1	4.8	-1.2	x
CCn1c(O)c(N=NC(=O)CNC(=O)c2ccco2)c2ccccc21	x	x	x	x	x	5.6
CCCCCCn1c(CN2CCN(CCO)CC2)nc2c1c(=O)n(C)c(=O)n2C	0.9	x	0.8	18.3	11.3	-2.3
O=C(N1CCOCC1)N1CCN(S(=O)(=O)N2CCCCC2)CC1	0.9	x	0.9	6.1	9.6	16.0
COc1ccc(C(CC(=O)O)NC(=O)COc2ccccc2OC)cc1OC (configuration not stated)	1	x	0.9	10.0	-1.7	x
COc1ccccc1NC(=O)CSc1nnc(-c2ccc(NC(C)=O)cc2)n1C	1	-0.1	0.8	24.1	-4.6	67.3*
CCOC(=O)C1=C(CC)OC(N)=C(C#N)C1c1ccc(OC)c(C)c1OC (configuration not stated)	x	x	x	x	x	37.4
C=CCn1cnc2c(NCc3ccccc3)ncnc21	0.3	17.2	0.7	28.1	69.8*	-5.4
COc1ccc(C(=O)CSc2nnc(-c3cc(C)cc(C)c3)o2)cc1	0.4	-9.1	1.1	-13.4	62.2*	-37.3
Cc1c(CCO)c(=O)n(-c2ccccc2)n1S(=O)(=O)c1ccc(Cl)cc1	0.3	31.2*	0.5	47.1	69.9*	8.3
Cc1cc(=O)[nH]c(N/N=C/c2ccc(C)o2)n1	x	x	x	x	x	14.1
COC1CCCCC1NS(=O)(=O)c1ccc(Cl)cc1 (configuration not stated)	0.1	x	0.7	27.7	94.4*	x
O=C(NCN1C(=O)C2C3C=CC(C3)C2C1=O)Nc1nccs1 (configuration not stated)	x	0.9	x	x	x	-8.3
O=C(CN1CCC(n2nnc3cc(F)ccc32)CC1)N1CCc2ccccc2C1	0.5	11.4	0.9	14.2	52.2*	x
O=S(=O)(c1cccc(S(=O)(=O)N2CCC(Cc3ccccc3)CC2)c1)N1CCOCC1	x	-10.3	x	x	x	-21.4
COc1ccc(-n2c(C)cc(C(=O)COc3ccc(-n4cnnn4)cc3)c2C)cc1	1.1	-11.0	0.9	6.3	-9.3	x
Cn1cccc1C(=O)OCC(=O)c1cc2ccccc2o1	0.5	3.6	1.1	-7.1	45.9	x
CC(=O)NCc1cc(-c2nn(C)c(=O)c3ccccc23)ccc1C	1	-10.2	0.7	27.3	-4.7	10.8
CCOC(=O)c1nc(C)n(-c2cc(Cl)ccc2Cl)n1	0.6	0.3	0.9	10.3	37.4	-48.2
COc1cc(NC(=O)c2cc3ccccc3o2)c(OC)cc1Cl	1	-0.2	1	-2.7	-0.4	-14.0
COC(=O)c1cc2ccccc2c(-c2c(OC)c(C(=O)OC)cc3ccccc23)c1OC	0.5	4.1	0.2	81.1*	54.0*	-21.5
COc1ccc(OC)c(NC(=O)COC(=O)c2c3c(nc4ccccc24)CCCC3)c1	0.8	-22.0	0.5	51.6*	20.5	-2.8
SMILES	CYP2C19 act	cytoskel mod	CYP2C9 activ	CYP2C9 inhib	CYP2C19 inhib	E-sel TNF inh
CCOC(=O)C1=C(C)NC(=O)NC1c1cc(Br)c(O)c(OC)c1 (configuration not stated)	0.6	-0.6	0.4	63.6*	39.5	29.0
CC1CN(C(=O)COC(=O)c2ccc(Cl)c(S(=O)(=O)N3CCCCC3)c2)CC(C)O1 (configuration not stated)	x	x	x	x	x	-52.4
O=C(CC1Sc2ccccc2NC1=O)OC(C(=O)NCCc1ccccc1)c1cccnc1 (configuration not stated)	0.4	3.5	0.7	29.8	55.1*	7.0
Cc1cc(C)n(CCc2nc3c4ccccc4n(CC#N)c(=O)n3n2)n1	1	-7.8	1.4	-36.4	1.6	x
CC(C)C(=O)Nc1nnn(C)n1	1	20.1	1	-1.1	-0.3	x
Cc1ccc(S(=O)(=O)CCC(=O)c2ccc(O)cc2O)cc1	0.3	-5.6	1.9	-91.1	69.5*	-4.7
COc1ccc(C(=O)Nc2ccc3[nH]c(-c4cccc(OC)c4)cc(=O)c3c2)cc1	x	x	x	x	x	19.7
CCSc1nc2sc3c(c2c2nnc(SCC(=O)NCc4ccco4)n12)CCCC3	x	-5.0	x	x	x	-20.9
